Assay results: the supplement of paper PMC7261846
± gives the uncertainty stated by the source.

Test system: Candida albicans SNY425 biofilm
Test: biofilm OD600 with compound plus antifungal (OD600 (absorbance)); higher = more biofilm remaining
[1] = assay detail: disruption of 24-h mature biofilm (compound + antifungal for a second 24 h)
[2] = assay detail: sustained inhibition (compound + antifungal during 90-min adherence and 24-h growth)

SMILES | biofilm OD600 [1] | biofilm OD600 [2]
NCCc1ccc(S(=O)(=O)F)cc1 + OC(Cn1cncn1)(Cn1cncn1)c1ccc(F)cc1F [fluconazole] (first compound 4 µM) | 0.278 ± 0.0089 | 0.109 ± 0.0077
CN1C(=O)[C@]23CC4=CC=C[C@H](O)[C@H]4N2C(=O)[C@@]1(CO)SS3 [Gliotoxin] + C[C@@H]1[C@H](O)[C@@H](C)/C=C/C=C/C=C/C=C/C=C/C=C/C=C/[C@H](O[C@@H]2O[C@H](C)[C@@H](O)[C@H](N)[C@@H]2O)C[C@@H]2O[C@](O)(C[C@@H](O)C[C@@H](O)[C@H](O)CC[C@@H](O)C[C@@H](O)CC(=O)O[C@H]1C)C[C@H](O)[C@H]2C(=O)O [amphotericin B] (first compound 1 µM) | 0.226 ± 0.0062 | 0.0908 ± 0.0077
NCCc1ccc(S(=O)(=O)F)cc1 + C[C@@H]1[C@H](O)[C@@H](C)/C=C/C=C/C=C/C=C/C=C/C=C/C=C/[C@H](O[C@@H]2O[C@H](C)[C@@H](O)[C@H](N)[C@@H]2O)C[C@@H]2O[C@](O)(C[C@@H](O)C[C@@H](O)[C@H](O)CC[C@@H](O)C[C@@H](O)CC(=O)O[C@H]1C)C[C@H](O)[C@H]2C(=O)O [amphotericin B] (first compound 4 µM) | 0.303 ± 0.0047 | 0.184 ± 0.011
CN1C(=O)[C@]23CC4=CC=C[C@H](O)[C@H]4N2C(=O)[C@@]1(CO)SS3 [Gliotoxin] + CC[C@H](C)C[C@H](C)CCCCCCCCC(=O)N[C@H]1C[C@@H](O)[C@@H](NCCN)NC(=O)[C@@H]2[C@@H](O)CCN2C(=O)[C@H]([C@H](O)CCN)NC(=O)[C@H]([C@H](O)[C@@H](O)c2ccc(O)cc2)NC(=O)[C@@H]2C[C@@H](O)CN2C(=O)[C@H]([C@@H](C)O)NC1=O [caspofungin] (first compound 1 µM) | 0.217 ± 0.0081 | 0.0858 ± 0.0052
NCCc1ccc(S(=O)(=O)F)cc1 + CC[C@H](C)C[C@H](C)CCCCCCCCC(=O)N[C@H]1C[C@@H](O)[C@@H](NCCN)NC(=O)[C@@H]2[C@@H](O)CCN2C(=O)[C@H]([C@H](O)CCN)NC(=O)[C@H]([C@H](O)[C@@H](O)c2ccc(O)cc2)NC(=O)[C@@H]2C[C@@H](O)CN2C(=O)[C@H]([C@@H](C)O)NC1=O [caspofungin] (first compound 4 µM) | 0.29 ± 0.0053 | 0.172 ± 0.0053
CN1C(=O)[C@]23CC4=CC=C[C@H](O)[C@H]4N2C(=O)[C@@]1(CO)SS3 [Gliotoxin] + OC(Cn1cncn1)(Cn1cncn1)c1ccc(F)cc1F [fluconazole] (first compound 1 µM) | 0.211 ± 0.0079 | 0.0782 ± 0.0052
